From PubChem
mIDH1 inhibitor: blocks human mutant IDH1 R132H enzyme | IDH1-R132H enzyme, NADPH consumption, diaphorase/resazurin fluorescence | Potency, µM (highest dose often 76.6 µM), inactives show at the highest dose activity change, negative = inhibition, actives largely listed as inhibitors | 0.093% of 390,000 active; also: % is scaled to controls: 0 for no effect and ±100 for the full control effect; nearly all actives have a fitted effect of over 65% in size
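IDH1-R132H (0.5 ug/mL dispensed) in pH 7.5 Tris buffer was preincubated 30 min with compound, then given a substrate mix of 0.016 mM NADPH and 2 mM alpha-KG for 80 min at room temperature; remaining NADPH was read by diaphorase/resazurin fluorescence.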
rTrxR1 inhibitor: rat TrxR1 inhibition; O89049; recombinant rTrxR1, NADPH fluorescence consumption, selenite substrate; Potency, µM (series often up to 114 µM), without a hit: at the top dose activity change, negative = inhibition, actives largely listed as inhibitors; 1% of 390,000 active; AID 588453; also: % is scaled to controls: 0 for no effect and ±100 for the full control effect; nearly all actives have a fitted effect of over 65% in size
Target sequence (O89049 whole entry, looked up): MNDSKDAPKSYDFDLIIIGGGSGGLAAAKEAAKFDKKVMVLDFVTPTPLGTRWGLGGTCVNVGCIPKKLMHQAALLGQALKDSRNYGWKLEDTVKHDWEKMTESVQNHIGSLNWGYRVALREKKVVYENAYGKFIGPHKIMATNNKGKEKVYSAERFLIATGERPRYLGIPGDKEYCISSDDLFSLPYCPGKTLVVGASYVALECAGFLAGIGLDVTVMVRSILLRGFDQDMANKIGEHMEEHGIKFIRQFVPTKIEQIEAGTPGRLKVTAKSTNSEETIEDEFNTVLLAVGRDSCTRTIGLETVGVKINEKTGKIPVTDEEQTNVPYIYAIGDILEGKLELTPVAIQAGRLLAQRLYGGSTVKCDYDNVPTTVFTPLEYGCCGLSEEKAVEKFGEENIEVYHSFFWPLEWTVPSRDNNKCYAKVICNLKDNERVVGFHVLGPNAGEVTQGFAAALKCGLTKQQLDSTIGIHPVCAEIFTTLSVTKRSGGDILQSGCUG
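Rat TrxR1 (90 nM in the dispensed reagent) was pre-reduced with 400 uM NADPH for 5 min at room temperature, then incubated with compound for 15 min. After 400 uM selenite was added, NADPH fluorescence (Ex 340/Em 450 nm) was followed for 8 min.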
Apoferritin bind: candidate novel general anesthetic via apoferritin binding. apoferritin/1-aminoanthracene competitive binding, fluorescence. Potency, µM (top dose mostly 77.5 µM), inactives show top-dose activity change, negative = displacement, most hits filed as inhibitors. 0.074% of 350,000 active; also: % is scaled to controls: 0 for no effect and ±100 for the full control effect; nearly all actives have a fitted effect of over 20% in size
Target sequence (P02791 2-175 limits assumed): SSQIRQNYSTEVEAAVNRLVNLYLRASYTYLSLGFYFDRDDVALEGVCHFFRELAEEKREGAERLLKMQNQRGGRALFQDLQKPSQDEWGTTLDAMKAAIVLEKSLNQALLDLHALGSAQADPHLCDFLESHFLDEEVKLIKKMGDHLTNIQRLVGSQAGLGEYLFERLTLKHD
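In PBS, apoferritin at 10 uM is loaded with 1-AMA from a 50% saturated solution. After 10 min of compound exposure at ambient temperature, reduced 535 nm fluorescence indicates probe displacement.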
TrxR1 substrate: rat thioredoxin reductase 1 substrate activity; O89049; purified TrxR1 substrate turnover, NADPH consumption readout; Potency, µM (top dose mostly 114 µM), without a hit: at the top dose activity change, negative = substrate turnover; 0.01% of 390,000 active; AID 588456; also: % is scaled to controls: 0 for no effect and ±100 for the full control effect; nearly all actives have a fitted effect of over 50% in size
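Rat TrxR1, dispensed at 90 nM, was prereduced with 400 uM NADPH (final) for 5 min at ~22 deg C, then incubated with compound 15 min before 400 uM selenite. A first-read NADPH fluorescence drop versus no-compound background flagged substrates.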
ALOX12 inh: blocks human arachidonate 12S-lipoxygenase; P18054; purified 12hLO, xylenol orange hydroperoxide absorbance; Potency, µM (top dose mostly 108 µM), for the others: top-dose activity change, negative = inhibition, usual class: inhibitors; 1.1% of 580,000 active; AID 1671190; also: % is scaled to controls: 0 for no effect and ±100 for the full control effect
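Purified human 12hLO at 150 nM in 25 mM Hepes, 0.01% Triton X-100, pH 7.0, preincubated 15 min at room temperature with compound. Reaction started with 40 uM arachidonic acid, 30 min at room temperature. Hydroperoxide measured by Fe-xylenol orange, 573/405 nm absorbance ratio.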
Glioma ERSR ind: ER stress response induction in glioma; U87-MG GRP78 promoter luciferase reporter, 16 h; Potency, µM, for the others: at the highest dose activation, most hits filed as activators; 0.02% of 420,000 active; also: series mostly up to about 76 µM; % of control where 0% means no effect; nearly all actives have a fitted effect of over 35% in size
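Stably transfected U87-MG human glioma cells carrying a GRP78-based luminescent sensor were seeded at 1000 cells/well, pin-dosed with compounds and incubated 16 h. Luciferase reagent was then added, and end-point luminescence was read after 10 min at room temperature.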
Active calls of the source: *; i = inactive; ? = inconclusive; nt = no result given; ! = not active in a repeat; [ ] = another dose, or the depositor's remark. Hits are enriched below; roughly 1.7% of the tested compounds scored in any of these assays. Calls follow the shape of the dose curve; as a rule, active = well fitted curve in the direction sought with a large enough effect; inconclusive = small, poorly fitted or top-dose-only effect, or another doubt; inactive = no such curve, though single readings can be large; an effect the other way counts as inactive or inconclusive. Potency is read from the fitted curve at half-maximal effect.

SMILES | mIDH1 inhibitor | rTrxR1 inhibitor | Apoferritin bind | TrxR1 substrate | ALOX12 inh | Glioma ERSR ind
Fc1ccc(-c2nc3nc4ccccc4nc3n2Cc2ccco2)cc1 | 6% | ? | -14% | 5% | 0%[57.4 µM] | 2%
Oc1ccc(C2=Nn3c(nnc3-c3ccco3)SC2)cc1O | -1% | -32% | -1% | -3% | 7.1µM* | ?
CN(c1ccccc1)c1nc(N2CCCC2)nc(-n2ccnc2)n1 | -18% | 1% | -19% | -1% | 0% | -5%
Cc1cc(O)c(CN2CCN(c3ccc(F)cc3)CC2)c2oc(=O)cc(C)c12 | 13% | 79µM* | i | 739% | -9% | -3%
Cc1ccc(C2Cn3nnc(C(=O)N4CCN(C(=O)Cc5ccc(Cl)cc5)CC4)c3CO2)cc1 (centres undefined) | nt | nt | nt | nt | -21% | nt
CS(=O)(=O)c1oc(-c2ccc(F)cc2)nc1S(=O)(=O)c1ccc(Cl)cc1 | -11% | 0.5µM* | -11% | 11% | ? | -11%
Cc1ccc(CNC(=O)c2ccc(Cn3nc(C)c(Cl)c3C)o2)cc1 | 6% | 40µM* | ? | 6% | ? | -8%
Cc1nc(NCCc2ccc(O)cc2)c2nnn(Cc3ccccc3)c2n1 | 0% | -18% | 16µM* | -8% | ? | -4%
N#CC1(C#N)C(C(N)=O)C1c1ccccc1 (centres undefined) | 2% | -29% | 3% | -8% | 3% | 2%
O=C1NCc2ccccc2CC12CCN(Cc1ccc([N+](=O)[O-])cc1)C2 (centres undefined) | nt | nt | nt | nt | 50µM* | nt
COc1ccc2[nH]cc(CCNC(=O)Nc3cc(C)cc(C)c3)c2c1 | 7% | 7% | 54% | -4% | -27% | -1%
CCN1CCOC(=O)C1CC(=O)Nc1ccc(C(C)=O)cc1 (centres undefined) | -3% | ? | -7% | 3% | 0% | -2%
NCCCC[C@@H]1NC(=O)[C@H](CCC(=O)O)NC(=O)c2cc([N+](=O)[O-])cc(I)c2SC[C@@H](C(=O)NCC(N)=O)NC1=O | 6% | 11%[57.1 µM] | 6% | -6%[57.1 µM] | 40µM* | -6%
O=c1c(C(c2ccc(O)cc2)c2c(O)nc3n(c2=O)CCCS3)c(O)nc2n1CCCS2 | 4% | 3.5µM* | -10% | 12% | ? | -6%
CN(C)C(=O)c1ccc(-c2cc3cnc(Nc4ccccc4Cl)cc3[nH]2)cc1 | nt | nt | nt | nt | 6% | nt
O=C(O)CCc1ccc(-c2cccs2)n1-c1ccc(C(=O)O)cc1 | 11% | 71µM* | -2% | 6% | ? | -5%
COc1ccc(OC)c(-c2nnc3n2N=C(c2ccc(OC)c(OC)c2)CS3)c1 | nt | -10%[57.1 µM] | -15% | -3%[57.1 µM] | -8% | -2%
CCC(CC)=NNc1cccc([N+](=O)[O-])c1 | 2% | 4% | -5% | 4% | ? | 1%
CN(N=O)C(=O)N[C@@H]1[C@@H](O)[C@H](O)[C@@H](CO)O[C@@H]1O | nt | nt | nt | nt | 1% | nt
CCc1[nH]c(=O)[nH]c1C(C)S(=O)(=O)c1ccc(C)cc1 (centres undefined) | -5% | 1.1µM* | 3% | 12%[57.1 µM] | -21% | -4%
O=C1N/C(=C/c2ccco2)C(=O)N1Cc1ccccc1F | 1% | ? | 1% | 13%[57.1 µM] | ? | -3%
NC(=O)CSc1nc2scc(-c3ccco3)c2c(=O)n1-c1ccccc1 | 3% | 8.9µM* | -22% | -2%[57.1 µM] | ? | -3%
Cc1cc(OC(C)C(=O)NC(Cc2c[nH]c3ccc(O)cc23)C(=O)O)c2c(C)c(C)c(=O)oc2c1 (centres undefined) | -6% | 11µM* | -9% | 25% | -23% | 0%
COC(=O)C1=C(C)N(Cc2ccc(Br)cc2)C(=S)NC1c1cccc(F)c1 (centres undefined) | nt | nt | nt | nt | 35µM* | nt
CCOCCC(=O)N1CCC2(CC1)CC(c1ccccc1)C(=O)N2C (centres undefined) | nt | nt | nt | nt | 7% | nt
SMILES | mIDH1 inhibitor | rTrxR1 inhibitor | Apoferritin bind | TrxR1 substrate | ALOX12 inh | Glioma ERSR ind
COc1cc(OC)c(Nc2nc3ccccc3nc2NS(=O)(=O)c2ccc(C)cc2)cc1Cl | nt | nt | nt | nt | -10% | nt
O=C(CN1CCN(Cc2ccccc2)CC1)N1CCCc2c1c(=O)oc1ccc(O)cc21 | 5% | -10% | -10% | -15% | 2% | -2%
N#Cc1c(N)sc(=S)c2c1CCCCC2 | 5% | -69%[57.1 µM] | 37% | -23%[11.4 µM] | ? | -6%
CCOc1ccc(C2C(C(=O)c3ccc(C)o3)=C(O)C(=O)N2CCN2CCOCC2)cc1OC (centres undefined) | 7% | 56µM* | -13% | -7% | -11% | -2%
CCSC1(SCC)N=C(N)C2(C#N)C(c3ccc(F)cc3)C12C#N (centres undefined) | 6% | 32µM* | ? | -13% | ? | -19%
CCc1nc2nccc(-c3ccsc3)n2n1 | nt | nt | nt | nt | 36% | nt
O=C(O)CC(C(=O)O)N1C(=O)/C(=C/C=C/c2ccco2)SC1=S (centres undefined) | -1% | 20µM* | 5% | -26% | ? | -4%
COCCSc1ccccc1C(=O)Nc1ccccc1C(C)C | -11% | 26%[57.1 µM] | -12% | 3%[57.1 µM] | ? | 0%
CCc1cc(C(=O)N2C[C@@H](C(=O)O)[C@H](c3cccc(OC)c3)C2)cs1 | nt | nt | nt | nt | 36% | nt
Nc1nc(-c2cccs2)c(CC(=O)O)s1 | -9% | -5%[57.1 µM] | -3% | 3%[57.1 µM] | -18% | -2%
O=C(Cn1cc(COc2c(F)c(F)cc(F)c2F)nn1)c1ccc(O)cc1 | 10% | 50µM* | nt | 0% | ? | -2%
CCC1=C[C@@H]2CN(C1)Cc1c([nH]c3ccccc13)[C@@](C(=O)OC)(c1cc3c(cc1OC)N(C)[C@@H]1[C@@](O)(C(=O)OC)[C@H](OC(C)=O)[C@]4(CC)C=CCN5CC[C@]31[C@@H]54)C2 | nt | nt | nt | nt | 4.3µM* | -5%
COc1ccc(C(=O)N2CCCC3(C2)NC(=O)N(Cc2cccc(Cl)c2)C3=O)cc1 (centres undefined) | nt | nt | nt | nt | 0% | nt
CC(/C=C/c1ccccc1)=N\NC(N)=S | 0% | -8%[57.1 µM] | ? | -3%[57.1 µM] | 11µM* | 6%
CC(=O)C1=C(C)NC(SCC(=O)c2ccccc2)=C(C#N)C1c1ccco1 (centres undefined) | nt | nt | -23% | nt | nt | nt
CSCCC(NC(=O)c1ccc(Cl)cc1)C(=O)OCC(=O)Nc1ccc(C#N)cc1 (centres undefined) | 3% | 25% | -5% | 3% | 32µM* | -2%
COc1ccc(C(=O)n2nc(-c3ccco3)nc2NCc2cccs2)cc1OC | 1% | ? | 5% | -8% | 7.9µM* | 0%
CC(Sc1nc(Cl)nc2nc[nH]c12)C(=O)NCCc1c[nH]c2ccc(F)cc12 (centres undefined) | nt | nt | nt | nt | -18% | nt
O=C(N/N=C/c1ccc([N+](=O)[O-])s1)c1ccccc1Br | 0% | 20µM* | ? | -2% | 17% | -12%
CN(C)Cc1ccccc1-c1cc(N(C)C)ncn1 | nt | nt | -1% | nt | 40µM* | -2%
Cc1ccc2cc(C=C(C#N)C#N)c(N3CCCCC3)nc2c1 | 1% | 1µM* | ? | -5% | -7% | 4%
CC(=S)/C=C1\Sc2ccccc2N1C | 8% | 25% | -18% | 3% | 10µM* | 0%
